Screens (PubChem BioAssay)
This is a sample that favours compounds with a hit; in the whole collection about 1.3% have one here.
SARS 3CLpro inh: SARS-CoV 3CLpro protease inhibition; P0C6X7; recombinant SARS-CoV 3CLpro, quenched FRET peptide cleavage; inhibition, % at 6 µM; hit rate 0.14% among 290,000; AID 1706; in the data active = inhibition above about 12%
PriA SSB inh: blocks PriA binding to SSB C-terminal tail | hit rate 0.6% among 430,000 | AID 1272365 | inhibition, % at 33 µM | AlphaScreen SSBct-PriA binding, biotinylated peptide; in the data active = inhibition mostly above about 37%, no sharp cut-off; inactive = mostly below about 20%
Mtb hypoxia inh: Mtb hypoxia fluorescent reporter inhibition; M. tuberculosis hypoxia-regulated fluorescent reporter, fluorescence; fluorescence inhibition, % (no concentration beside the values); hit rate 0.1% among 300,000; AID 1159583; in the data active = fluorescence inhibition mostly above about 23%, no sharp cut-off; inactive = mostly below about 17%
VHR inh abs: inhibitors of human VHR1 phosphatase (DUSP3); P51452; recombinant VHR phosphatase, pNPP absorbance; inhibition, % at 13.3 µM; hit rate 0.52% among 290,000; in the data active = inhibition above about 50%
Target sequence (P51452 whole entry, looked up): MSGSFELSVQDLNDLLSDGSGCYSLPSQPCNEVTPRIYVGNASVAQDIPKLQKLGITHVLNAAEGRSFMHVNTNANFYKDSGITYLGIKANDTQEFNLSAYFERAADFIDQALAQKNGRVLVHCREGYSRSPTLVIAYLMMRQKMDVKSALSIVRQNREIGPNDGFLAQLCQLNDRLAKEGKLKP
CCHFV vOTU inh: blocks the CCHF virus ovarian tumor domain protease; CCHFV vOTU protease, Pep-AMC fluorescence; inhibition, % at 11.5 µM; hit rate 0.55% among 370,000; in the data active = inhibition above about 30%
A number is an active result; . = inactive; / = no result shown; ! = a repeat was not active.

SMILES | SARS 3CLpro inh | PriA SSB inh | Mtb hypoxia inh | VHR inh abs | CCHFV vOTU inh
COC(=O)c1ccc(CN2CCCC(C(=O)Nc3cccc(-n4cccn4)c3)C2)cc1 (stereo not given) | . | . | . | 52 | .
CC1CN(C(=O)Cn2cc(S(=O)(=O)Cc3ccccc3)c3ccccc32)CC(C)O1 (stereo not given) | / | . | / | / | /
CCN1C=CC=C/C1=C(/C#N)c1nc(-c2ccccc2)cs1 | / | 108 | / | / | /
O=C(Nc1nc(-c2ccccn2)cs1)c1sccc1C1CC1 | / | 114 | / | / | /
COC(=O)CSC1CCN(C(=O)C2CC=CCC2)C1 (stereo not given) | / | . | / | / | /
CCCC[N+]12C3C[C@H](C4[C@H](O)[C@]5(C[C@@H]41)c1ccccc1N(C)[C@@H]35)[C@H](CC)[C@H]2O (stereo not given in full) | . | 49 | . | . | .
COc1cccc(-n2ccnc2SCC(=O)Nc2ccccc2F)c1 | . | . | . | . | .
COc1ccc(CN2C(=S)NC3CC2(C)Oc2ccccc23)cc1 (stereo not given) | / | . | / | / | /
Cc1ccc(/C=N/Nc2ccnc3cc(Cl)ccc23)c(C)c1 | . | / | / | 87.0 | .
CC(=O)c1ccc(NN=C(C(N)=O)C2=NC(C)(C)Cc3ccccc32)cc1 | / | 50 | . | / | /
Cc1nc(NC(=O)CN2CCN(c3ccccc3F)CC2)sc1C(=O)N(C)C | . | . | . | 57 | .
CC1(c2ccccc2)NC(=O)N(CC(=O)Nc2nc(-c3ccccn3)cs2)C1=O (stereo not given) | / | 75 | . | / | .
Nc1cc(C(=O)O)c(N)c2c1C(=O)c1ccccc1C2=O | . | 74.4 | . | . | /
O=S(=O)(Cc1ccc(F)cc1)N(CCc1cccs1)Cc1ccco1 | / | . | / | / | /
NC(=NOC(=O)COc1ccc(Cl)cc1)c1ccc(Cl)cc1 | / | . | / | / | /
C=C(C)[C@@H]1CC=C(CN2CCN(Cc3ccccc3)CC2)CC1 | . | . | 35 | . | .
NC(=O)CSc1cn(Cc2ccccc2Cl)c2ccccc12 | / | . | / | / | /
Cc1ccc(Cl)c2c(N=Nc3ccccc3)c(O)[nH]c12 | . | . | . | 52 | .
COC(=O)Cc1nnc(NC(=O)C(C)C)s1 | . | . | . | . | .
CSc1cccc2cccnc12 | / | 75 | / | / | /
Cc1ccc(C(=O)Nc2nc(-c3ccccn3)cs2)o1 | . | . | . | . | .
O=C(NCc1ccc2c(c1)OCO2)C12CN(Cc3ccccc3)CC1C(c1cccc([N+](=O)[O-])c1)=NO2 (stereo not given) | . | 43 | . | . | .
c1ccc2c(CNc3ccc(CNc4ncn[nH]4)cc3)cccc2c1 | . | 40 | . | . | .
COc1ccc2c(c1)CCC[C@@]2(O)CNC(=O)c1ccc2ncsc2c1 | / | . | / | / | /
CC(=O)N(C)C1=C(N2CCOCC2)C(=O)c2ccccc2C1=O | . | . | . | . | /
SMILES | SARS 3CLpro inh | PriA SSB inh | Mtb hypoxia inh | VHR inh abs | CCHFV vOTU inh
Cc1ccc(CNC(=O)CN2C(=O)COc3ccc(C)cc32)cc1 | . | 38.6 | . | . | .
Cc1cc(C(=O)NNC(=O)COc2ccccc2Cl)n[nH]1 | . | . | . | 51 | .
Oc1cccc2c(-c3nn[nH]n3)ccnc12 | / | 54 | . | / | .
COC(=O)c1c(NC(=O)c2ccn(C)n2)sc(C)c1C | / | . | / | / | /
Cc1ccc(NC(=O)Nc2ncccc2C)cc1 | . | . | . | . | .
Brc1cc2cccnc2c2ncccc12 | / | 151 | / | / | /
O=C(Nc1nc(-c2ccccn2)cs1)C1(n2cnnn2)CCCCC1 | / | 158 | / | / | /
O=C(CSc1ncnc2c1cnn2-c1ccc(Cl)cc1)NCc1ccccc1Cl | / | . | / | / | /
COc1ccc(C)cc1Nc1n[n+](-c2ccccc2)c(-c2ccc(NC(C)=O)cc2)s1 | . | 47.1 | . | . | .
O=C(CCSc1ccccc1)N1CCC(n2c(=O)[nH]c3ccc(F)cc3c2=O)CC1 | / | . | / | / | /
O=c1ccc(-c2ccco2)nn1CCCNS(=O)(=O)c1cccnc1 | / | . | / | / | /
O=C1C2CC=CCC2C(=O)N1C1CNC1 (stereo not given) | / | . | / | / | /
Cc1cc(NC(=O)N[C@H]2CC(=O)N(c3ccc4c(c3)OCCO4)C2)ccc1Br | / | . | / | / | /
Cc1cccc(N(CCCN2C(=O)c3cccc4cccc(c34)C2=O)C(=O)c2ccc(-c3ccccc3)cc2)c1 | / | . | / | / | /
NC1=NC(=O)/C(=C\c2ccc(O)c([N+](=O)[O-])c2)S1 | . | . | 56 | . | .
COc1ccc(-c2nc3cnccn3c2Nc2ccc3c(c2)OCO3)cc1 | . | . | . | . | .
O=C(NCc1ccc2c(c1)OCO2)c1ccc(N2CCCCCC2)c([N+](=O)[O-])c1 | . | . | . | . | .
CC(N)C(=O)Nc1nc(-c2ccccn2)cs1 (stereo not given) | / | . | / | / | /
COc1ccc(CCNC(=O)CCCn2c(SCC(=O)NCCc3ccc(S(N)(=O)=O)cc3)nc3ccccc3c2=O)cc1OC | / | . | / | / | /
N#Cc1nc(Cc2ccccc2)oc1N1CCN(c2ccccc2)CC1 | . | 45 | . | . | .
CS(=O)(=O)c1ccc(C(=O)Nc2nnc(Cc3ccc(Cl)s3)o2)cc1 | / | . | / | / | /
COc1ccnc(CSC(N)=Nc2ccccc2OC)c1 | . | 40 | . | . | .
COCCc1nnc(NC(=O)c2ccccc2SC)o1 | / | . | / | / | /
O=C(CSc1nccn1-c1cccc(Cl)c1)N1CCc2ccccc21 | / | 44 | / | / | /
COc1cc(NC(=O)NCc2cc(C)nc(N(C)C)n2)cc(OC)c1 | / | . | / | / | /
SMILES | SARS 3CLpro inh | PriA SSB inh | Mtb hypoxia inh | VHR inh abs | CCHFV vOTU inh
Cc1ccc(NC(=O)CN2CCC(C(=O)c3ccc(F)cc3)CC2)cc1 | . | . | . | . | .
COc1ccc(C)c2sc(NC(=O)C3CCCN(S(C)(=O)=O)C3)nc12 (stereo not given) | / | . | / | / | /
COc1cc(CNc2ccc(O)cc2)cc(Br)c1OCc1ccccc1 | . | . | . | . | 94
Clc1ccc(-c2noc(-c3ccc(CSc4ccccc4)o3)n2)cc1 | / | 81 | / | / | /
CC(C)c1ccc(NC2CCCN(C(=O)c3ccccc3-c3ncc[nH]3)C2)cc1 (stereo not given) | . | . | . | 57 | .
COc1ccc(C)cc1Nc1n[n+](-c2ccccc2)c(-c2ccc(SC)cc2)s1 | . | . | . | . | .
COC(=O)c1ccc(-c2csc(NC(=O)c3ccc4c(c3)OCCO4)n2)cc1 | / | . | / | / | /
O=C(c1ccc(Cl)s1)N(CCCn1ccnc1)c1nc2c(F)cccc2s1 | / | 38 | / | / | /
Nc1ccc2c(c1)CC(=O)N2 | / | . | / | / | /
Oc1cccc(C=NNC(=S)NCCN2CCOCC2)c1O | / | 58 | / | / | /
CC(Oc1ccc(C#N)cc1)C(=O)Nc1nc(-c2ccccn2)cs1 (stereo not given) | / | 109 | / | / | /
O=C1C(=O)c2ccccc2C(O)=C1c1ccccc1F | . | . | . | . | .
COc1cccc(-n2ccnc2SCC(=O)Nc2ccccc2C(F)(F)F)c1 | / | 44.0 | / | / | /
CN1CCN([C@@H](CNC(=O)c2cccs2)c2ccsc2)CC1 | / | . | / | / | /
Nc1nc(-c2ccccn2)cs1 | / | 94 | / | / | /
Cc1ccc(C(=O)Nc2nc(-c3ccccn3)cs2)cc1-n1cccc1 | / | 103 | / | / | /
